Experimental data published in article PMC4336329 (PLoS ONE, 2015).
Out of some 310,000 compounds screened, about 14,000 (4.5%) showed an effect of 50% or more. Effects have a minus sign here. The sample holds strong results, similar compounds and a random draw of the others, so the mix is not that of the screen.

What follows are molecules tested against human ether-à-go-go-related gene (hERG) potassium channel (human, UniProt Q12809) (assay: primary screen, population patch clamp on CHO cells stably expressing hERG; higher = less effect of the substance).
Chain of human ether-à-go-go-related gene (hERG) potassium channel (Q12809 whole entry, looked up): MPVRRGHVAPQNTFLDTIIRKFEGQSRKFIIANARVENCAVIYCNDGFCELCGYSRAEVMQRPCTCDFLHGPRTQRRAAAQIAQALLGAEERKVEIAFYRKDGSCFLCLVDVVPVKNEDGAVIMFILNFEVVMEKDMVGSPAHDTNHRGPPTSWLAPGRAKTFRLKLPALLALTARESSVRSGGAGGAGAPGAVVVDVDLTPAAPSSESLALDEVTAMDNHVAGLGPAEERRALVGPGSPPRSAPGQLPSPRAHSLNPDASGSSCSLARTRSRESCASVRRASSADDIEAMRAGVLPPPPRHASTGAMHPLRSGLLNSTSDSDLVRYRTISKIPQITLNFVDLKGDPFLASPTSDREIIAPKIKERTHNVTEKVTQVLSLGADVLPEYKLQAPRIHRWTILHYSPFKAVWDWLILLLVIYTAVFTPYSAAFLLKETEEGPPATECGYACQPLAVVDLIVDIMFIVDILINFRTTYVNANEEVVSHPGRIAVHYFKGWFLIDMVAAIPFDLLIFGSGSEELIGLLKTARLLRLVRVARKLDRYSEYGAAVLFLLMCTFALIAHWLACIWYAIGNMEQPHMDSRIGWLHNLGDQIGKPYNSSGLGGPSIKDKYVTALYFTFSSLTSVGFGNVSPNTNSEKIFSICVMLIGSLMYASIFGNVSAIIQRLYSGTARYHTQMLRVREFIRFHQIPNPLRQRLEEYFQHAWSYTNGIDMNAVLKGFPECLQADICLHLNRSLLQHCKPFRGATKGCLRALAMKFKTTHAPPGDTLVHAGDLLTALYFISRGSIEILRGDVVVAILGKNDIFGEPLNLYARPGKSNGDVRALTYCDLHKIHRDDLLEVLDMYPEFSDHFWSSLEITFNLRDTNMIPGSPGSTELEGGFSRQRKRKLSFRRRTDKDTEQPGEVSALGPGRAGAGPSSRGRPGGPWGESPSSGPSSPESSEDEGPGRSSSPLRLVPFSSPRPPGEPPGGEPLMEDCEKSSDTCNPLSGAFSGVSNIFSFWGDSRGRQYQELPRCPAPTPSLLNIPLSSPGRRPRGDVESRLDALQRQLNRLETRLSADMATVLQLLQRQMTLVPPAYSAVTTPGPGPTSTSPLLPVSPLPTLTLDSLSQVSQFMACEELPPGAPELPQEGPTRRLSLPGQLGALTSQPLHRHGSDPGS
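Also: peak tail current of the secondary pulse compared with the same well before compound.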

| Compound | hERG current change (%, negative = inhibition) at 10uM [%] |
| --- | --- |
| CN(Cc1ccccc1)C(=O)CN1C(=O)NC(C)(c2ccc(C(C)(C)C)cc2)C1=O (stereo not drawn) | -16.8 |
| COc1ccc(NC(=S)N(Cc2ccc(C)cc2)Cc2ccccn2)cc1 | -50.5 |
| COc1ccc(NC(=O)c2ccco2)cc1NC(=O)c1ccccc1F | 25.6 |
| CCOc1ccc(NC(=O)CN(C)CC(=O)NC(C)c2ccccc2)cc1OCC (stereo not drawn) | 6.58 |
| Cc1cccc(-n2c(O)c(C=NCc3ccccn3)c3ccccc3c2=O)c1 | -60.9 |
| COc1ccc(-c2noc(C(C)NS(=O)(=O)c3ccc(NC(C)=O)cc3)n2)cc1 (stereo not drawn) | 17.5 |
| O=C(Cc1ccccc1)Nc1c2c(nn1-c1cccc(Cl)c1)CS(=O)(=O)C2 | -76.2 |
| CCC(=O)N1CCc2cc(S(=O)(=O)NC(CC(C)C)C(=O)N3CCc4ccccc43)ccc21 (stereo not drawn) | -2.28 |
| CC1CCN(S(=O)(=O)c2ccc(NC(=O)CCN3C(=O)C4CC=CCC4C3=O)cc2)CC1 (stereo not drawn) | -25.3 |
| O=C(N/N=C/c1ccco1)c1ccc(OCc2ccccc2)cc1 | 10.9 |
| C[C@H](C(=O)NCc1ccccc1)C(=O)c1ccccc1 | 18 |
| CC1CCc2sc(C(=O)Nc3ccc(N4CCOCC4)cc3)cc2C1 (stereo not drawn) | 11.6 |
| CCOC(=O)C1CCCN(c2c(N3CCC(N4CCCCC4)CC3)c(=O)c2=O)C1 (stereo not drawn) | -0.665 |
| Cc1ccc(C)c(CN2C(=O)CSc3ccc(C(=O)NCCN4CCOCC4)cc32)c1 | 14.6 |
| O=C(NCCCN1CCOCC1)c1ccc(S(=O)(=O)Nc2cccc(C(F)(F)F)c2)cc1 | -12.8 |
| CN1/C(=C\C(=O)CSc2nnc(N)s2)C(C)(C)c2ccccc21 | 0.532 |
| CCOC(=O)CSc1nc2cc(C(=O)NCC3CCCO3)ccc2c(=O)n1Cc1ccco1 (stereo not drawn) | -39.3 |
| COc1ccc(CCN(C)C2CC(=O)N(c3ccccc3)C2=O)cc1OC (stereo not drawn) | -5.77 |
| Cc1ccc2nc(CCl)[n+]([O-])c(-c3ccccc3)c2c1 | 1.16 |
| COc1cc(CN2CCC(C(N)=O)CC2)ccc1OCc1ccccc1.O=C(O)C(=O)O | -39.9 |
| CC1(C)SC(=S)N(/N=C/c2ccc(O)cc2)C1N(O)C(=O)Nc1ccc([N+](=O)[O-])cc1 (stereo not drawn) | -10.2 |

| Compound | hERG current change (%, negative = inhibition) at 10uM [%] |
| --- | --- |
| O=C(O)c1ccccc1-c1ccccc1C(=O)NCc1ccccc1Cl | -37.6 |
| N#Cc1c(F)cccc1N1CCN(Cc2ccc3c(c2)OCO3)CC1 | -81.3 |
| O=C(NNC(=O)C12CC3CC(CC(Cl)(C3)C1)C2)c1csc(N2CCOCC2)n1 | -1.63 |
| CCN(C(=O)COC(=O)CCS(=O)(=O)c1ccc(C)cc1)C1CCS(=O)(=O)C1 (stereo not drawn) | 12.9 |
| CC1CCCN(C/C=C/c2ccccc2[N+](=O)[O-])C1 (stereo not drawn) | -23.1 |
| CCOc1ccc(CNc2ncc(-c3ccccc3)n2C)cc1 | -38.9 |
| CC(C)N1CCN(Cc2nc3ccccc3s2)CC1CCO (stereo not drawn) | -37.6 |
| COc1ccccc1NC(=O)Nc1nc(CC(=O)Nc2cc(F)ccc2F)cs1 | -2.13 |
| COc1ccc(OC)c(N(CC(=O)NCCSC2CCCCC2)S(=O)(=O)c2ccccc2)c1 | 16 |
| CN1C[C@@H]2C(c3ccccc3)C3(c4cccnc4)CC2(C3)[C@H]1c1ccccc1 (stereo partly drawn) | -46.5 |
| CCn1ccnc1CN(C)Cc1c(C(=O)N2C[C@@H](C)O[C@@H](C)C2)nc2ccc(Cl)cn12 | 11.6 |
| CCC1CCCCN1C(=O)c1ccc(OC2CCN(Cc3ccccn3)CC2)cc1 (stereo not drawn) | 5.27 |
| O=C(NCCO)Nc1ccc(Cl)cc1 | 27.7 |
| CCN(CC)CCCN(Cc1cc2cc3c(cc2[nH]c1=O)OCO3)C(=S)NCCOC | 5.4 |
| COCCCN1C(=O)C(=O)/C(=C(/O)c2ccccc2)C1c1ccc(N(C)C)cc1 (stereo not drawn) | 12.8 |
| CCOC(=O)c1cnc2c(cnn2C)c1NCCC(O)C(F)(F)F (stereo not drawn) | 0.469 |
| COc1ccc(C(CNC(=O)c2oc3ccc(Br)cc3c2C)N2CCCCC2)cc1 (stereo not drawn) | -13.3 |
| Br.CCCn1c(=N)n(CC(=O)c2ccc(OCC(=O)OC)cc2)c2ccccc21 | -52.7 |
| COc1ccc(-c2csc3nc(-c4ccccc4OC)oc(=O)c23)cc1 | 19.1 |
| COc1ccc(Cn2c(=S)[nH]c3cc(C(=O)NCc4cccnc4)ccc3c2=O)cc1 | 12.3 |
| CC1(C)Cc2c(c(N3CCOCC3)nc3sc(-c4ccc(C(=O)O)o4)c(N)c23)CO1 | -15.2 |

| Compound | hERG current change (%, negative = inhibition) at 10uM [%] |
| --- | --- |
| O=C(Cc1ccccc1)NCCSCc1ccc(Cl)cc1 | -9.5 |
| Cc1ccc(Nc2nc(N)nc(CN3CCN(Cc4ccccc4)CC3)n2)cc1Cl | -76.4 |
| CCOC(=O)c1cc(C#N)c(C)nc1N(CC)CC | -3.53 |
| COc1ccc(C(=O)N/N=C/c2ccc(N3CCOCC3)s2)cc1OC | 11.6 |
| COc1ccc(C(=O)Nc2ccnn2C2CCN(C(=O)c3cccnc3)CC2)cc1 | 12.3 |
| CC(=C/c1ccc(C(C)C)cc1)/C=N/NC(=O)Cn1nnnc1N | 17.3 |
| CCCCN(C)CCN1C(=O)C2C(C(=O)Nc3cccc(OC)c3)C3C=CC2(O3)C1C(=O)NC1CCCCC1C (stereo not drawn) | -14.7 |
| CN(C)c1ccc(/C=C/C=C/c2sc3ccccc3[n+]2C)cc1.[O-][Cl+3]([O-])([O-])[O-] | -42.6 |
| CCC(Sc1nc(C)cc(=O)[nH]1)C(=O)Nc1sc2c(c1C#N)CCCC2 (stereo not drawn) | -19.1 |
| COc1cccc(OC)c1OCCCN1CCC(Cc2ccccc2)CC1.O=C(O)C(=O)O | -80.6 |
| COc1ccc(C(=O)NC(=S)Nc2cccnc2)cc1[N+](=O)[O-] | 4.69 |
| O=C(CCN1CCCCC1)Nc1ccc(Cl)cc1C(=O)c1ccccc1 | -72.6 |
| CSc1cccc(NC(C)C(=O)NCc2ccccc2)c1 (stereo not drawn) | 2.74 |
| O=C(CN1C(=O)C2C3c4ccccc4C(c4ccccc43)C2C1=O)Nc1cccc(C(=O)O)c1 (stereo not drawn) | -10.3 |
| COc1ccc(CNC(=O)c2ccc(N3CCOCC3)c([N+](=O)[O-])c2)cc1 | -52.1 |
| COc1ccc(N2CCN(c3nc(Nc4ccc(C)c(F)c4)nc(N4CCCC4)n3)CC2)cc1 | 8.35 |
| COc1cccc(OC)c1OCCCCN1CCCC1 | -2.47 |
| O=C(CSc1nc(Nc2ccccc2)nc(N2CCOCC2)n1)N1CCCC1 | -60.4 |
| COc1ccc(C(=O)Nc2nc3ccccc3[nH]2)cc1OC | -6.47 |
| O=C(COc1ccc(Cl)cc1)NCc1nnc2c3ccccc3c(-c3ccccc3)nn12 | -66.9 |
| COc1ccc(Cl)cc1Nc1cc(C)nc2ccccc12 | -73 |
